# Data: PubChem BioAssay AID651949 (Broad Institute, 2012)
# Potency and affinity values are given separately. A number with no mark means an inactive call. Activity calls are given as the source filed them.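 Rule for the calls: active = compounds lowering cell ATP signal whose fitted half-maximal concentration is at most twice the top tested dose; inconclusive = flat curve with 30 to 70% signal loss, or poor fit; inactive = the rest.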
# Assay: viability loss in HEK293T cells – cell-based, CellTiter-Glo luminescence, dry powder, set 6, cytotoxicity control, dose response (AID 651949)
# Details: CellTiter-Glo ATP luminescence, 48 h; series mostly up to 26 µM; activity change, negative = cytotoxicity: at the top concentration
Compound,"activity change, negative = cytotoxicity",outcome
Fc1cccc(-c2nnc(SCc3ccccn3)o2)c1,-20.9%,
c1ccc(CSc2nnc(-c3ccncc3)o2)nc1,-13.5%,
Cc1ccc(CSc2nnc(-c3ccccc3)o2)cc1,3.5%,
CS(=O)(=O)c1ccc(-c2nnc(SCc3ccccc3)o2)cc1,-12.1%,
FC1(F)CN(CCSc2nnc(-c3ccccc3)o2)C1,-10.1%,
c1ccc(Cn2cc(CSc3nnc(C4CCC4)o3)nn2)cc1,12.5%,
COCCSc1nnc(-c2ccccc2)o1,-18.8%,
c1ccc(-c2nnc(SC3CCCCC3)o2)cc1,-2.18%,
c1ccc(-c2nnc(SCCN3CCCC3)o2)cc1,-11.4%,
Fc1ccc(CSc2nnc(-c3cccnc3)o2)cc1,5.85%,
Cc1ccc(-c2nnc(SCc3ccccc3)o2)cc1,-14.3%,
Clc1ccc(-c2nnc(SCc3ccccn3)o2)cc1,2.91%,
Cc1nnc(SCc2ccccc2)o1,-5.62%,
c1ccc(CSc2nnc(-c3cccnc3)o2)cc1,-4.32%,
CN(C)CCSc1nnc(-c2ccccc2)o1,3.08%,
Fc1ccc(Cn2cc(CSc3nnc(-c4ccc(F)cc4)o3)nn2)cc1,-11.5%,
Fc1ccc(CSc2nnc(-c3ccccc3)o2)cc1,,inactive
